Several values for one entry are separate records, joined by “and”; a condition that tells them apart may be missing. Equal values may be shown once. Out of some 5,500 compounds screened, about 2,000 (36%) were called active. Inconclusive results (about 18%) are left out. Rule as the data show it: active = normalized growth mostly below about 0.91 (no sharp cut-off); inconclusive = no clear call, values can overlap the other calls; inactive = mostly above about 0.92. Some of the results follow.
Assay: chemical genetic growth profiling, strain panel (AID 1159580);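 also: tested at 20 µM; growth read once vehicle control cultures reached saturation at 30 °C; 1 = growth at the plate median or of vehicle wells; lower values mean less growth of the strain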
Conditions: S. cerevisiae deletion strains, growth OD

Measured: normalized growth

CN(C(=O)CN(CCO)CC(=O)N(C)C(C)(C)Cc1ccccc1)C(C)(C)Cc1ccccc1
inactive: locus YAL021C, strain ccr4, active compounds read low 1.01 | locus YAL026C, strain drs2, active compounds read low 1.02 | locus YAL030W, strain snc1, active compounds read low 1 | locus YBL061C, strain skt5, active compounds read low 1.01 | locus YBR009C, strain hhf1, active compounds read low 1.01 | locus YBR021W, strain FUR4, active compounds read low 0.985 | locus YBR023C, strain chs3, active compounds read low 1.01 | locus YBR171W, strain sec66, active compounds read low 1.04 | locus YBR229C, strain ROT2, active compounds read low 0.993 | locus YBR231C, strain swc5, active compounds read low 1 | locus YBR279W, strain paf1, active compounds read low 1.01 | locus YCL011C, strain gbp2, active compounds read low 1.01 | locus YCL016C, strain dcc1, active compounds read low 1.01 | locus YCL029C, strain bik1, active compounds read low 0.97 | locus YCL061C, strain MRC1, active compounds read low 1.02 | locus YCL069W, strain vba3, active compounds read low 1.01 | locus YCR088W, strain abp1, active compounds read low 1.01 | locus YDL005C, strain med2, active compounds read low 1 | locus YDL035C, strain GPR1, active compounds read low 0.954 | locus YDL040C, strain nat1, active compounds read low 1 | locus YDL074C, strain BRE1, active compounds read low 0.978 | locus YDL101C, strain DUN1, active compounds read low 1 | locus YDL134C, strain PPH21, active compounds read low 0.983 | locus YDL185W, strain tfp1, active compounds read low 0.954 | locus YDL192W, strain arf1, active compounds read low 0.98 | locus YDR001C, strain nth1, active compounds read low 1.01 | locus YDR069C, strain doa4, active compounds read low 1.01 | locus YDR101C, strain arx1, active compounds read low 1 | locus YDR137W, strain rgp1, active compounds read low 1.07 | locus YDR159W, strain sac3, active compounds read low 0.998 | locus YDR162C, strain NBP2, active compounds read low 0.957 | locus YDR195W, strain ref2 0.995 | locus YDR297W, strain sur2, active compounds read low 1 | locus YDR318W, strain mcm21, active compounds read low 0.979 | locus YDR334W, strain swr1, active compounds read low 1.02 | locus YDR335W, strain msn5, active compounds read low 1.01 | locus YDR388W, active compounds read low 0.979 | locus YDR392W, strain spt3, active compounds read low 0.981 | locus YDR502C, strain sam2, active compounds read low 0.981 | locus YEL003W, strain gim4, active compounds read low 1.01 | locus YEL037C, strain rad23, active compounds read low 1.02 | locus YEL061C, strain CIN8 (second series), active compounds read low 1.02 | locus YEL061C, strain CIN8, active compounds read low 0.997 | locus YER015W, strain faa2, active compounds read low 1.02 | locus YER016W, strain bim1, active compounds read low 1.03 | locus YER110C, active compounds read low 0.976 | locus YER111C, strain swi4, active compounds read low 1.02 | locus YER155C, strain BEM2 (second series), active compounds read low 1.02 | locus YER155C, strain BEM2, active compounds read low 0.994 | locus YER167W, strain BCK2, active compounds read low 0.987 | locus YFR010W, strain ubp6, active compounds read low 1.01 | locus YGL078C, strain dbp3, active compounds read low 0.983 | locus YGL086W, strain mad1, active compounds read low 0.979 | locus YGL167C, strain pmr1, active compounds read low 1.01 | locus YGL173C, strain kem1, active compounds read low 1.02 | locus YGL227W, strain vid30, active compounds read low 1.02 | locus YGL240W, strain doc1, active compounds read low 0.986 | locus YGL248W, strain PDE1, active compounds read low 1.01 | locus YGL253W, strain hxk2, active compounds read low 1.03 | locus YGR078C, strain PAC10, active compounds read low 1 | locus YGR135W, strain pre9, active compounds read low 0.973 | locus YGR229C, strain SMI1, active compounds read low 0.98 | locus YGR252W, strain gcn5, active compounds read low 1.01 | locus YHR013C, strain ard1, active compounds read low 1.04 | locus YHR027C, strain rpn1, active compounds read low 1.02 | locus YHR030C, strain SLT2, active compounds read low 0.985 and 0.989 | locus YHR079C, strain IRE1 (second series), active compounds read low 0.975 | locus YHR079C, strain IRE1, active compounds read low 0.98 | locus YHR094C, strain hxt1, active compounds read low 0.99 | locus YHR129C, strain ARP1, active compounds read low 0.992 | locus YHR142W, strain chs7, active compounds read low 1.02 | locus YHR200W, strain rpn10, active compounds read low 0.971 | locus YIL066C, strain RNR3, active compounds read low 0.996 | locus YIL073C, strain SPO22, active compounds read low 1.14 | locus YIL125W, strain kgd1, active compounds read low 0.988 | locus YIR030C, strain dcg1, active compounds read low 0.976 | locus YJL092W, strain hpr5, active compounds read low 1.01 | locus YJL095W, strain BCK1 (second series), active compounds read low 1.01 | locus YJL095W, strain BCK1, active compounds read low 1.01 | locus YJL115W, strain asf1, active compounds read low 1.02 | locus YJL129C, strain trk1, active compounds read low 1.02 | locus YJL134W, strain LCB3, active compounds read low 0.986 | locus YJL154C, strain vps35, active compounds read low 1.01 | locus YJL164C, strain tpk1, active compounds read low 1 | locus YJL166W, strain qcr8, active compounds read low 1.01 | locus YJL168C, strain set2, active compounds read low 0.989 | locus YJL187C, strain SWE1 (second series), active compounds read low 1.01 | locus YJL187C, strain SWE1, active compounds read low 1.01 | locus YJR043C, strain POL32, active compounds read low 0.962

— PubChem BioAssay AID1159580 (chemical genetic matrix, 2015)
